Rows were chosen to be rich in hits. Some 8% of all compounds tested hit in one or more screens of this group.
LASV entry inh – blocks Lassa virus binding to or entry into cells; Lassa virus pseudotype entry inhibition, cell reporter; Potency, µM (doses to about 37.9 µM), usual class: inhibitors; 1.2% of 300,000 active; AID 540256; calls by dose curve; tested in HEK293 cells; further: nearly all actives have a fitted effect of over 50% in size
SARS PLP yeast – SARS-CoV PLP inhibition in yeast; S. cerevisiae expressing SARS-CoV PLpro, growth rescue; Potency, µM (titrated, usually from 32.9 µM), most hits filed as activators; 0.19% of 330,000 active; calls by dose curve; further: nearly all actives have a fitted effect of over 55% in size
HCV inh – HCV inhibition. Potency, µM (top dose mostly 41.8 µM), most hits filed as inhibitors. 3.4% of 340,000 active. Huh7.5.1 HCVcc-Cre infection, luciferase reporter, 44 h. AID 651820; active means well fitted inhibition curve with a large enough effect; inconclusive means small, poorly fitted or top-dose-only effect, or another doubt; inactive means no such curve, though single readings can be large or run the other way
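Reporter virus HCVcc-Cre (~0.5 moi) infects cells exposed to compound; seeding density 1,000 cells/well with 4 h settling beforehand. Luminescence, 15 sec read, taken 44 h post-infection following a 15 min RT substrate incubation.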
HCMV inh – human cytomegalovirus inhibition. HFF cells, HCMV-luciferase reporter, 72 h; active compounds read low. activity change, negative = inhibition, % at 57.5 µM. 4.5% of 410,000 active; in the data active means activity change below about -60%; inconclusive means no clear call, values can overlap the other calls; inactive means above about -39%
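Luciferase read-out from HCMV-luciferase-infected HFFs (MOI 1 PFU/cell) 72 h post infection at 37C; compounds added after 16 h cell attachment; activity normalized between buffer-only basal and Salinomycin (10uM) inhibitor controls.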
FMDV inh – antivirals against foot and mouth disease virus; FMDV antiviral cell-based qHTS; Potency, µM (doses to about 57.9 µM), usual class: inhibitors; 1.2% of 410,000 active; AID 1159524; calls by dose curve; tested in HEK293T cells; further: read-out not given here; nearly all actives have a fitted effect of over 45% in size
Marburg entry inh – blocks Marburg virus binding to or entry into cells; Potency, µM (doses to about 37.8 µM), hits mostly inhibitors; 1.8% of 300,000 active; Marburg virus pseudotyped entry inhibition, cell reporter; calls by dose curve; tested in HEK293 cells
A number is an active result; ! = not active in a repeat.

For COc1ccc(NC(=O)CN(C)C(=O)c2cn(-c3ccccc3)nc2-c2ccc(OC)cc2)cc1 the results were SARS PLP yeast inactive, HCV inh inactive, HCMV inh inactive and FMDV inh inactive.
For CN1CCN(C(=O)C2CCN(S(=O)(=O)c3ccc4c(c3)oc(=O)n4C)CC2)CC1 the results were LASV entry inh inactive, SARS PLP yeast inactive, HCV inh inactive, HCMV inh inactive, FMDV inh inactive and Marburg entry inh inactive.
For CCOC(=O)c1ccc(NC(=S)NN2CCN(C)CC2)cc1 the results were SARS PLP yeast inactive, HCV inh inactive, HCMV inh inactive and FMDV inh inactive.
Screening O=C1Nc2ccccc2C1Cc1ccc(Br)cc1 (stereo not drawn) returned LASV entry inh inactive, HCMV inh inactive, FMDV inh inactive and Marburg entry inh inactive.
`Cc1sc2ncnc(N3CCC(C(=O)Nc4ccc(Cl)cc4Cl)CC3)c2c1C` gave LASV entry inh inactive, SARS PLP yeast inactive, HCV inh inconclusive, HCMV inh inactive, FMDV inh inactive and Marburg entry inh inactive.
For COc1ccc(/C=N/NC(=O)c2nc(Cl)c(Cl)c(N)c2Cl)cc1COc1ccc(F)cc1F the results were LASV entry inh inconclusive, SARS PLP yeast inactive, HCV inh 11µM, HCMV inh inactive, FMDV inh inactive and Marburg entry inh inactive.
`Cc1ccc(-c2csc(NC(=O)c3ccc4c(=O)n5c(nc4c3)CCCCC5)n2)cc1` gave LASV entry inh inconclusive, SARS PLP yeast inconclusive, HCV inh inconclusive, HCMV inh -66, FMDV inh 7.9µM and Marburg entry inh inconclusive.
Screening COc1ccc(NS(=O)(=O)c2cc(NC(=O)c3cnc(C)cn3)ccc2N2CCCC2)cc1 returned LASV entry inh inconclusive, SARS PLP yeast inactive, HCV inh inconclusive, HCMV inh -65.5, FMDV inh inactive and Marburg entry inh inconclusive.
C=CCn1c(SCc2nc3scc(-c4ccccc4)c3c(=O)[nH]2)nnc1-c1ccccc1F was read as LASV entry inh inactive, SARS PLP yeast inconclusive, HCV inh inactive, HCMV inh inactive, FMDV inh 28.2µM and Marburg entry inh inconclusive.
Screening Cc1cccc(NC(=O)C2CCCN(S(=O)(=O)c3ccc4c(c3)oc(=O)n4C)C2)c1 (stereo not drawn) returned LASV entry inh inactive, SARS PLP yeast inactive, HCV inh inactive, HCMV inh active!, FMDV inh inactive and Marburg entry inh inconclusive.
`O=C(c1cccc(C(=O)N(c2ccccn2)C2CCCCC2)c1)N(c1ccccn1)C1CCCCC1` gave LASV entry inh inconclusive, SARS PLP yeast inactive, HCV inh inactive, HCMV inh inconclusive, FMDV inh inactive and Marburg entry inh 9.2µM.
CC(C)c1ccc2[nH]c3c(c2c1)CCC/C3=N\NC(=O)c1ccncc1 was read as LASV entry inh inconclusive, SARS PLP yeast inactive, HCV inh 0.35µM, HCMV inh inactive, FMDV inh inconclusive and Marburg entry inh inconclusive.
`Cc1c(OCC(=O)NCc2ccccn2)ccc2c(-c3ccccc3)cc(=O)oc12` gave SARS PLP yeast inactive, HCV inh inactive, HCMV inh inactive and FMDV inh inactive.
Screening Cc1nnsc1C(=O)NC1CCCc2c1cnn2-c1ccc(F)cc1F (stereo not drawn) returned LASV entry inh inconclusive, SARS PLP yeast inactive, HCV inh inconclusive, HCMV inh -92, FMDV inh inconclusive and Marburg entry inh inconclusive.
`CCN1C(=O)N(C)C(c2ccccc2)C(C(C)=O)=C1C` (stereo not drawn) gave Marburg entry inh inactive.
C=CCc1ccc(OCC(O)CN2CCN(Cc3ccc(Cl)cc3)CC2)c(OC)c1 (stereo not drawn) was read as LASV entry inh inconclusive, SARS PLP yeast inactive, HCV inh inconclusive, HCMV inh inconclusive, FMDV inh inactive and Marburg entry inh 8.2µM.
For CCc1ccc(S(=O)(=O)N(C(=O)Oc2ccccc2)c2ccc3oc(C)c(C(=O)OC)c3c2)cc1 the results were LASV entry inh inconclusive, HCMV inh -70.9 and FMDV inh inactive.
For O=C1C=C(O)C[C@H](c2cccs2)C1 the results were Marburg entry inh inactive.
For CCS(=O)(=O)N1CCCC(C(=O)NCCOC)C1 (stereo not drawn) the results were LASV entry inh inactive, HCMV inh inactive and FMDV inh inactive.
`Cn1ncc(Br)c1NC(=O)CSc1ccc(Cl)cc1` gave SARS PLP yeast inactive, HCV inh 25µM, HCMV inh inactive and FMDV inh inconclusive.
Cc1cc(Cl)ccc1NC(=O)CCCn1nc(C)c2c(C)n(-c3ccccc3)nc2c1=O was read as LASV entry inh inconclusive, HCMV inh inactive and FMDV inh inactive.
Screening Cc1ccc(NC2CCCN(C(=O)CCN3CCCCO3)C2)cc1C (stereo not drawn) returned LASV entry inh inactive, SARS PLP yeast inactive, HCMV inh inactive, FMDV inh inactive and Marburg entry inh inactive.
CSC(=NC#N)N1CCN(c2cccc(Cl)c2)CC1 was read as LASV entry inh inactive, SARS PLP yeast inactive, HCV inh inactive, HCMV inh -67, FMDV inh inactive and Marburg entry inh inactive.
Cc1c(C(=O)NCCC2=CCCCC2)oc2ccc(S(=O)(=O)N3CCC4(CC3)OCCO4)cc12 was read as LASV entry inh inconclusive, SARS PLP yeast inactive, HCV inh 12.6µM, HCMV inh inactive, FMDV inh 17.8µM and Marburg entry inh inconclusive.
Screening O=S(=O)(/C(=C/c1ccc(C(F)(F)F)cc1)c1nc2ccccc2[nH]1)c1ccccc1 returned LASV entry inh inconclusive, SARS PLP yeast inactive, HCV inh 11µM, HCMV inh -104, FMDV inh inconclusive and Marburg entry inh 11µM.
Screening O=Cc1c(Sc2ccccn2)nc2ccccn2c1=O returned LASV entry inh inactive, SARS PLP yeast inactive, HCV inh 35.5µM, HCMV inh inactive, FMDV inh inconclusive and Marburg entry inh inactive.
For Cn1cccc1C1C=C(c2ccc(C(C)(C)C)cc2)Nc2ncnn21 (stereo not drawn) the results were HCV inh inconclusive, HCMV inh -80 and FMDV inh inactive.
Screening NC(=O)N/N=C/c1ccccc1OCC(=O)NCc1ccccc1 returned LASV entry inh inactive, SARS PLP yeast inactive, HCV inh inactive, HCMV inh inactive, FMDV inh inactive and Marburg entry inh inconclusive.
`CCOC(=O)c1cc(S(=O)(=O)Nc2c(C)cc(C)cc2C)[nH]n1` gave LASV entry inh inactive, HCMV inh inactive and FMDV inh inactive.
`COc1ccc2[nH]c(=O)c(CN(CC3CCCO3)C(=S)Nc3ccccc3)cc2c1` (stereo not drawn) gave SARS PLP yeast inactive, HCV inh inconclusive, HCMV inh inactive and FMDV inh inactive.

Compound activity (PubChem BioAssay)
